FadD28 FP inh – M. tuberculosis FadD28 bisubstrate binding inhibition | FadD28 bisubstrate probe binding, fluorescence polarization | 360,000 tested, 0.22% active | inhibition, % at 12.5 µM | AID 588549; in the data active = inhibition above about 8.5%, passing the limit was not always enough; inconclusive = no clear call, values can overlap the other calls
RecA intein inh – blocks M. tuberculosis RecA intein splicing. 290,000 tested, 0.75% active. P9WHJ3. inhibition, % (test concentration not listed). cell-free RecA intein splicing, fluorescence; in the data active = inhibition above about 30%; inconclusive = no clear call, values can overlap the other calls;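 also: 0% = vehicle wells and 100% = reference inhibitor control wells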
Rv3671c protease – inhibitors of M. tuberculosis serine protease Rv3671c | P9WHR9 | inhibition, % at 5.96 µM | 320,000 tested, 0.048% active | AID 2606; in the data active = inhibition above about 38%;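 also: extracellular domain of Rv3671c used as enzyme; 0% = enzyme with DMSO and 100% = no enzyme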
Mtb BioA inh – inhibitors of Mycobacterium tuberculosis BioA enzyme | purified M. tuberculosis BioA enzyme, plate reader | inhibition, % at 9.99 µM | 360,000 tested, 0.096% active | AID 602481; in the data active = inhibition above about 40%; inconclusive = no clear call, values can overlap the other calls
UGM FP inh – inhibitors of M. tuberculosis UDP-galactopyranose mutase; P9WIQ1; purified UGM, fluorescence polarization probe displacement; inhibition, % at 10 µM; 320,000 tested, 0.06% active; AID 504406; in the data active = inhibition above about 10%, passing the limit was not always enough; inconclusive = no clear call, values can overlap the other calls
Target sequence (P9WIQ1 whole entry, looked up): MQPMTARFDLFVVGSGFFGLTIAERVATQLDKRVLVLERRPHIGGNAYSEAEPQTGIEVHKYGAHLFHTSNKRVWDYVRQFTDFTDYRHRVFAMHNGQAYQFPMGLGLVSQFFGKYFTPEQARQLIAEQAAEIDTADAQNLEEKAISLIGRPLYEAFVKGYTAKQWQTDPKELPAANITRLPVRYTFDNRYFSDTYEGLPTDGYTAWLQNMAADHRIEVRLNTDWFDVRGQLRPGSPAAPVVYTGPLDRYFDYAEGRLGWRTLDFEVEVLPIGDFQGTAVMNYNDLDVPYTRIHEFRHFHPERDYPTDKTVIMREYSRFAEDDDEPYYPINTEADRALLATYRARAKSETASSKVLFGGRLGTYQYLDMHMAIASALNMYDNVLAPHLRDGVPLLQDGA
TcdB inh – blocks C. difficile toxin B glycohydrolase activity. inhibition, % at 9.99 µM. AID 652162. 350,000 tested, 0.24% active. TcdB glycohydrolase enzymatic assay, plate reader. P18177; in the data active = inhibition above about 10%
GFP chromo cs – counter-screen GFP chromophore formation inhibition | 2,100 tested, 83% active | EC50, µM | cell-free GFP chromophore formation, fluorescence | AID 434968 | shares compounds with RecA intein inh; call rule not given here
Numbers without * were called inactive; ? = inconclusive; nt = no result given. This is a sample that favours compounds with a hit; in the whole collection about 0.97% have one here.

SMILES	FadD28 FP inh	RecA intein inh	Rv3671c protease	Mtb BioA inh	UGM FP inh	TcdB inh	GFP chromo cs
C[C@@H]1CN([C@@H](C)CO)S(=O)(=O)c2ccc(-c3ccncc3)cc2O[C@H]1CN(C)Cc1ccccc1	nt	nt	nt	0.2	nt	0.3	nt
O=C(CSCC(=O)Nc1ccccc1)N/N=C/c1c(O)ccc2ccccc12	-3.9	15.9	9.8	-0.6	0.6	nt	nt
NS(=O)(=O)c1ccc(NC2=CC(=O)C(=O)c3ccccc32)cc1	3.0	92.1*	-83.4	6.7	-3.1	-0.7	2.57*
CN(N)C(=S)Nc1ccc(Cl)cc1	-4.1	30.5*	-2.7	nt	4.7	-9.2	>38
C[C@@H]1CCCCO[C@H](CN(C)C(=O)NC2CCCCC2)[C@H](C)CN([C@H](C)CO)C(=O)c2cc(NS(C)(=O)=O)ccc2O1	nt	nt	nt	-1.7	nt	nt	nt
CCN(CC)S(=O)(=O)c1ccc(NN=C(C#N)C#N)cc1	-0.1	37.9*	7.7	nt	-0.2	-2.1	26.9*
COc1ccc(CN(C)C[C@H]2OCCCC[C@H](C)Oc3ccc(NS(=O)(=O)c4ccc(F)cc4)cc3C(=O)N([C@@H](C)CO)C[C@H]2C)cc1	nt	nt	nt	-0.7	nt	1.6	nt
COc1ccccc1NC(=O)C1=C(C)Nc2nnnn2C1c1ccncc1 (stereo unspecified)	-3.3	39.3*	-2.0	1.3	1.2	nt	>38
CC(=O)N(C1=C(N2CCOCC2)C(=O)c2ccccc2C1=O)c1ccc(C(=O)O)cc1	-0.1	61.4*	-53.1	nt	1.8	-3.0	19.8*
C[C@@H]1CN([C@H](C)CO)C(=O)c2cc(NC(=O)CCC(F)(F)F)ccc2O[C@@H](C)CCCCO[C@H]1CN(C)Cc1ccc(Cl)c(Cl)c1	nt	nt	nt	0.0	nt	0.0	nt
C[C@H]1CN([C@@H](C)CO)C(=O)c2cc(Br)cnc2O[C@H]1CN(C)C(=O)C1CCOCC1	nt	nt	nt	-0.6	nt	-0.5	nt
O=C(c1cnccn1)N1CC(=O)N2[C@H](CO)[C@H](c3ccc(C#CCc4ccccc4)cc3)[C@H]2C1	nt	nt	nt	nt	nt	-1.3	nt
C[C@H]1CN([C@@H](C)CO)C(=O)c2cccc(NC(=O)c3nc4ccccc4s3)c2O[C@H]1CN(C)CC1CC1	nt	nt	nt	-2.4	nt	-0.4	nt
COc1ccc(CN(C)C[C@H]2OCCCC[C@H](C)Oc3ccc(NC(=O)Nc4ccccc4)cc3C(=O)N([C@H](C)CO)C[C@H]2C)cc1	nt	nt	nt	4.1	nt	nt	nt
CCOC(=O)c1ccc(NC2=CC(=O)C(=O)c3ccccc32)cc1	-1.8	41.6*	-26.3	nt	3.1	nt	2.73*
CN(C1=C(NC(=O)c2ccccc2)C(=O)c2ccccc2C1=O)C1CCS(=O)(=O)C1 (stereo unspecified)	1.4	92.5*	-112.9	nt	-0.5	-0.9	2.66*
CCc1cccc2c(C(=O)CSc3nncn3-c3ccc(OC)cc3)c[nH]c12	13.7*	1.3	-6.2	nt	0.4	-0.3	nt
Cc1noc(C)c1S(=O)(=O)N(C)C[C@@H]1OCCCC[C@H](C)Oc2ccc(NS(=O)(=O)c3ccc(Cl)cc3)cc2C(=O)N([C@@H](C)CO)C[C@H]1C	nt	nt	nt	0.0	nt	0.2	nt
CC(=O)Nc1cccc2cc(O)ccc12	-1.2	nt	nt	-3.1	nt	21.9*	nt
C[C@H]1CN([C@@H](C)CO)C(=O)CCCn2cc(nn2)CO[C@H]1CN(C)Cc1cccnc1	nt	nt	nt	-5.5	nt	0.7	nt
O=[N+]([O-])c1ccc(O)c2ncccc12	-3.5	43.3*	-2.5	1.8	-0.9	-0.1	25*
O=c1[nH]cc(O)c(=O)[nH]1	-3.7	89.0*	4.8	-1.1	1.6	-0.5	15.2*
CC(=O)Nc1ccc(S(=O)(=O)NC2=C(N3CCN(c4ccc(F)cc4)CC3)C(=O)c3ccccc3C2=O)cc1	?	45.3*	-79.2	1.9	-2.8	-1.9	25.7*
CCC(C)C1C(C#N)=C(N)Oc2n[nH]c(-c3ccccc3)c21 (stereo unspecified)	-5.4	4.8	-8.3	-0.4	2.6	-0.8	nt
O=C(c1ccc2c(c1)OCO2)N1CC2(C1)[C@@H](c1ccccc1)[C@@H](CO)N2C(=O)C1CCCC1	nt	nt	nt	nt	nt	1.2	nt
COc1ccc(C2CC(c3cccs3)=NN2C(=O)CCl)cc1OC (stereo unspecified)	0.3	76.6*	4.6	-1.1	-0.3	1.2	4.45*

Assay outcomes from PubChem.
